Test results as given in PubChem BioAssay AID588466 (NMMLSC, 2011).
About 30 (1%) of roughly 2,100 compounds were called active.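 How the source made its calls: active means compounds whose mean binding response over two repeats is below 75% of the DMSO control; inactive means the rest.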 A selection follows.

What follows are molecules tested against Desmoglein-3 (Homo sapiens) (UniProt P32926) (assay: inhibitors of anti-DSG3 scFv binding to DSG3, confirmation, biochemical, cherry pick 1, bead-based, flow cytometry (AID 588466;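 further: 100% = 2% DMSO vehicle and 0% = excess soluble DSG3 blocking control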)). Conditions: Protein G beads with DSG3, scFv-GFP binding, at 10 µM, active compounds read low.
Sequence of Desmoglein-3 (Homo sapiens) (P32926 whole entry, looked up): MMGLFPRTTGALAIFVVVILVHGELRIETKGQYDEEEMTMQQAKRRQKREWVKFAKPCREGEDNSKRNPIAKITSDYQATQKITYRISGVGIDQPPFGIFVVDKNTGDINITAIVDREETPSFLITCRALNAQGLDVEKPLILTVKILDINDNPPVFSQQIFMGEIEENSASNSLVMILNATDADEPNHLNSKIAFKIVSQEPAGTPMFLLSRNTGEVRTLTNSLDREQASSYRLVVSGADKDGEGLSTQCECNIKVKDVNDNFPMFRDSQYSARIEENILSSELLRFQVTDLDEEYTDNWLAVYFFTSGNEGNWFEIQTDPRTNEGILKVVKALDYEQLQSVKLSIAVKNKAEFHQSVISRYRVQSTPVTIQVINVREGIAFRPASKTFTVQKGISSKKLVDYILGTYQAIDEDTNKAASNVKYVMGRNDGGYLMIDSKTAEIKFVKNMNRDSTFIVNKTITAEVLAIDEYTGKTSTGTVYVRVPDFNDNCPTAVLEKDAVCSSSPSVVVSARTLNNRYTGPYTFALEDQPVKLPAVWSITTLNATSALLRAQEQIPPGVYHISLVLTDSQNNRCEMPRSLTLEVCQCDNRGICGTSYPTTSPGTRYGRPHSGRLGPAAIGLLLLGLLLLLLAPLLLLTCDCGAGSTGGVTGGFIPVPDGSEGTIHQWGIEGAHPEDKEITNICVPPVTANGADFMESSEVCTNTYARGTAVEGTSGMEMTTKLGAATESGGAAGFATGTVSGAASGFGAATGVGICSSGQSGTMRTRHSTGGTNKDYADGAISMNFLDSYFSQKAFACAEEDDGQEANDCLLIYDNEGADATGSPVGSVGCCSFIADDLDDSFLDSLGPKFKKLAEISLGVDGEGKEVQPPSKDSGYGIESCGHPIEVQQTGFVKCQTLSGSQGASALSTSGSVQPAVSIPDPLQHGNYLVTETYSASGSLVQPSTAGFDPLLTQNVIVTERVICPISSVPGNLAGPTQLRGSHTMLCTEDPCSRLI
For `CCOC(=O)c1c(S(=O)(=O)NCC(C)c2ccccc2)c(C)n(C)c1C` (stereo not given), the binding response (% of DMSO) was 97.9% (inactive). For `O=C(Nc1cc(Cl)ccc1-n1cncn1)c1cn2ccccc2n1`, the binding response (% of DMSO) was 111% (inactive). For `Cc1ccsc1-c1nc(-c2ccccc2)c(-c2ccccc2)[nH]1`, the binding response (% of DMSO) was 77.9% (inactive). In the case of `CCOC(=O)c1nn(-c2ccccc2)c(=O)c2c(NC(C)=O)scc12`, the binding response (% of DMSO) is reported as 111% (inactive). `C=C(Br)CN1[C@@H](Cc2ccccc2)[C@H](O)[C@@]23C=C[C@@H](C[C@@H]2S1(=O)=O)O3` was tested, and the binding response (% of DMSO) was 101% (inactive). In the case of `Cc1cc2ccccc2n1CCNC(=O)c1ccc(S(=O)(=O)N2CCCCC2)cc1`, the binding response (% of DMSO) is reported as 94.7% (inactive). In the case of `O=C(O)c1ccc(-c2ccc(/C=C3\NC(=O)N(Cc4ccc(Cl)cc4)C3=O)o2)cc1Cl`, the binding response (% of DMSO) is reported as 103% (inactive). For `CCOc1ccc(-n2nc3ccc(NC(=O)c4ccc5c(c4)OCCO5)cc3n2)cc1`, the binding response (% of DMSO) was 85.4% (inactive). With `O=C1CSC(c2ccncc2)N1Cc1ccco1` (stereo not given) the binding response (% of DMSO) was 106% (inactive). For `CCN1CCN(c2ccc(S(=O)(=O)N3CCOCC3)cc2NC(=O)CCSC)CC1`, the binding response (% of DMSO) was 105% (inactive). For `Cc1ccc(N2CCN(S(=O)(=O)c3nnc(NC(=O)c4ccccc4)s3)CC2)cc1`, the binding response (% of DMSO) was 98.7% (inactive). With `CC(=O)Nc1ccc(S(=O)(=O)NCc2ccc3c(c2)cc(C)n3C)cc1` the binding response (% of DMSO) was 99.3% (inactive). In the case of `COc1ccc(C(=O)NCc2nnc(SCC(=O)N3CCc4ccccc43)n2C2CCCCC2)cc1`, the binding response (% of DMSO) is reported as 91% (inactive). In the case of `CCOC(=O)c1sc(NC(=O)C(CC)Sc2nccn2C)nc1C` (stereo not given), the binding response (% of DMSO) is reported as 105% (inactive). With `O=[N+]([O-])c1ccc(OCc2cnc(Cl)s2)c([N+](=O)[O-])c1` the binding response (% of DMSO) was 107% (inactive). With `COc1ccc(-n2c(SCC(=O)O)nc3sc4c(c3c2=O)CCCC4)cc1` the binding response (% of DMSO) was 103% (inactive). With `COc1ccccc1-c1cc(N)n(S(=O)(=O)c2ccc(F)c(C)c2)n1` the binding response (% of DMSO) was 100% (inactive). In the case of `CC(=O)c1c(C)[nH]c(C(=O)NCc2ccc(Cl)cc2)c1C`, the binding response (% of DMSO) is reported as 105% (inactive). In the case of `CN(C)S(=O)(=O)c1cccc(NC(=O)COC(=O)c2cc3ccccc3oc2=O)c1`, the binding response (% of DMSO) is reported as 90.6% (inactive). With `C=CCn1c(O)c(C2=c3ccccc3=NC2=O)s/c1=N/c1nccs1` the binding response (% of DMSO) was 71.7% (inactive). For `O=C(O)C1(Nc2ccc(Br)cc2)CCCC1`, the binding response (% of DMSO) was 98.6% (inactive). `CCOc1ccc(/C(O)=C2/C(=O)C(=O)N(c3cc(C)on3)C2c2ccc(C(=O)OC)cc2)cc1` (stereo not given) was tested, and the binding response (% of DMSO) was 98.1% (inactive). For `COc1ccc(NC(=O)c2ccc(NC(=O)CN3CCN(c4ccccc4)CC3)cc2)cc1`, the binding response (% of DMSO) was 90.4% (inactive). With `S=C(NCCCN1CCOCC1)N1CCN(c2cccc(Cl)c2)CC1` the binding response (% of DMSO) was 100% (inactive). For `CCOC(=O)c1ccc(-c2nnc(-c3ccc(Cl)cc3Cl)o2)cc1`, the binding response (% of DMSO) was 100% (inactive). `CC(=O)c1ccc(NC(=O)Cn2cnc(S(=O)(=O)N3CCC(C)CC3)c2)cc1` was tested, and the binding response (% of DMSO) was 98.2% (inactive). `Cc1ccc([C@H]2C[C@H](n3cc(C4CC4)nn3)[C@@H](O)CN2Cc2cccs2)cc1` was tested, and the binding response (% of DMSO) was 119% (inactive). For `COC(=O)[C@]1(C)N[C@H](CN(C)C(=O)Nc2ccc(OC)cc2)[C@@H]2C(=O)N(C)C(=O)[C@@H]21`, the binding response (% of DMSO) was 95.3% (inactive). In the case of `Cc1ccc(C)c(N2CCN(C(=O)Cc3cn(C)c4ccccc34)CC2)c1`, the binding response (% of DMSO) is reported as 104% (inactive). With `C[C@H]1COC(=O)[C@@H](Cc2ccc(F)cc2)CC/C=C/C[C@@H](CC(=O)N(CCO)Cc2ccccc2)C(=O)N1` the binding response (% of DMSO) was 104% (inactive). For `COc1ccc(CCNC(=O)COc2cccc(-n3cnnn3)c2)cc1`, the binding response (% of DMSO) was 108% (inactive). In the case of `O=C(c1cnn(-c2nc3ccccc3s2)c1)c1ccccc1O`, the binding response (% of DMSO) is reported as 102% (inactive). `COc1ccc(NC(=O)CSc2nnc(Cc3ccc(C)cc3)c(=O)n2N)cc1` was tested, and the binding response (% of DMSO) was 92.4% (inactive). For `COc1ccc(C)cc1NS(=O)(=O)c1ccc2c(c1)CCN2C(C)=O`, the binding response (% of DMSO) was 99.4% (inactive). In the case of `CC(=O)c1cccc(N(C(=O)CNC(=O)c2cccs2)C(C(=O)NCC2CCCO2)c2ccccc2)c1` (stereo not given), the binding response (% of DMSO) is reported as 102% (inactive). With `COc1cccc(C(=O)NCCn2ccc3ccccc32)c1` the binding response (% of DMSO) was 112% (inactive). In the case of `COc1ccc(C(=O)Nn2c(C)nc3ccccc3c2=O)cc1Br`, the binding response (% of DMSO) is reported as 98% (inactive). For `Cc1ccc(NS(=O)(=O)c2c(C)[nH]c(C)c2C(=O)N2CCCCC2)c(Br)c1`, the binding response (% of DMSO) was 101% (inactive). With `CCN(CC)CCn1c2c(c(SCC(=O)Nc3ccc(C)c(F)c3)nc1=O)CCC2` the binding response (% of DMSO) was 103% (inactive). `COc1ccccc1CN(C)C[C@@H]1OCc2cnnn2CCCC(=O)N([C@@H](C)CO)C[C@H]1C` was tested, and the binding response (% of DMSO) was 96.2% (inactive). With `Cc1cnc(NS(=O)(=O)c2ccccc2)c(C)n1` the binding response (% of DMSO) was 98.8% (inactive). With `Cc1ccc(NC(=O)Cc2ccc([N+](=O)[O-])cc2)c(Br)c1` the binding response (% of DMSO) was 95.5% (inactive). For `CCOc1cc(S(=O)(=O)Nc2ccc(Cl)cn2)ccc1F`, the binding response (% of DMSO) was 112% (inactive). With `COc1ccc(CCN2C(=O)C(Oc3ccccc3C)C2c2ccc3c(c2)OCO3)cc1OC` (stereo not given) the binding response (% of DMSO) was 101% (inactive). For `Cc1nnc(NC(=O)c2ccc(-c3ccc(Cl)cc3)o2)s1`, the binding response (% of DMSO) was 104% (inactive). In the case of `CC1=CCC2C(=O)N(c3ccc(C)c(Br)c3)C(=O)C2C1` (stereo not given), the binding response (% of DMSO) is reported as 109% (inactive). In the case of `COc1ccc2cc(C(=O)COC(=O)COc3ccc4c(C)cc(=O)oc4c3)ccc2c1`, the binding response (% of DMSO) is reported as 91.2% (inactive). `CN1CCN(Cc2nc3ccccc3c(=O)n2Cc2nc(-c3ccc([N+](=O)[O-])cc3)cs2)CC1` was tested, and the binding response (% of DMSO) was 103% (inactive). `O=C(Nc1ccc(NS(=O)(=O)c2ccccc2)cc1)c1ccc(Cl)cc1` was tested, and the binding response (% of DMSO) was 49.9% (inactive). `O=C(NCCCN1CCOCC1)c1cc(-c2cccc(Br)c2)nc2ccccc12` was tested, and the binding response (% of DMSO) was 102% (inactive). In the case of `COc1ccc(Cl)c(NC(=O)NCCN2CCN(c3ccccc3)CC2)c1`, the binding response (% of DMSO) is reported as 67.9% (active). With `COc1ccc(-c2cn3c(C)c(C(=O)NC(C)C)sc3n2)cc1` the binding response (% of DMSO) was 95.9% (inactive). With `N#Cc1c(-c2ccc(F)cc2)cc(-c2ccccc2)nc1SCC(=O)NCC(=O)O` the binding response (% of DMSO) was 99.8% (inactive). With `CC(C)[C@H](NC(=O)N1c2ccccc2NC(=O)[C@@H]1C(C)C)C(=O)N[C@@H](Cc1c[nH]c2ccccc12)C(=O)O` the binding response (% of DMSO) was 105% (inactive). With `CSc1ccccc1OCc1cc(C(=O)N2CCN(Cc3nccn3C)CC2)no1` the binding response (% of DMSO) was 106% (inactive).
